Assay results reported in PubChem BioAssay AID1159580 (chemical genetic matrix, 2015).
In all, about 5,500 compounds went through this assay and about 2,000 (36%) were called active. Another 18% or so got no clear call; they are omitted. Cut-off read from the data, not from the text of the source: active = normalized growth mostly below about 0.91 (no sharp cut-off); inconclusive = no clear call, values can overlap the other calls; inactive = mostly above about 0.92. The list shows a part of the results.

Assay: chemical genetic growth profiling, strain panel (AID 1159580);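 note: tested at 20 µM; growth read once vehicle control cultures reached saturation at 30 °C; 1 = growth at the plate median or of vehicle wells; lower values mean less growth of the strain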
Settings: S. cerevisiae deletion strains, growth OD

Measured: normalized growth

Cc1c(Nc2ncccc2C(=O)O)cccc1C(F)(F)F
inactive: locus YAL021C, strain ccr4, stronger effect = lower value 0.937 | locus YAL026C, strain drs2, stronger effect = lower value 0.979 | locus YAL030W, strain snc1, stronger effect = lower value 0.981 | locus YBL061C, strain skt5, stronger effect = lower value 0.981 | locus YBR009C, strain hhf1, stronger effect = lower value 0.967 | locus YBR023C, strain chs3, stronger effect = lower value 0.99 | locus YBR171W, strain sec66, stronger effect = lower value 0.969 | locus YBR231C, strain swc5, stronger effect = lower value 1.01 | locus YBR279W, strain paf1, stronger effect = lower value 0.987 | locus YCL011C, strain gbp2, stronger effect = lower value 0.979 | locus YCL016C, strain dcc1, stronger effect = lower value 0.975 | locus YCL069W, strain vba3, stronger effect = lower value 0.985 | locus YCR088W, strain abp1, stronger effect = lower value 0.979 | locus YDL005C, strain med2, stronger effect = lower value 0.986 | locus YDL040C, strain nat1, stronger effect = lower value 0.981 | locus YDR001C, strain nth1, stronger effect = lower value 0.964 | locus YDR069C, strain doa4, stronger effect = lower value 0.966 | locus YDR137W, strain rgp1, stronger effect = lower value 0.979 | locus YDR159W, strain sac3, stronger effect = lower value 0.999 | locus YDR195W, strain ref2 0.955 | locus YDR297W, strain sur2, stronger effect = lower value 0.996 | locus YDR334W, strain swr1, stronger effect = lower value 0.961 | locus YDR335W, strain msn5, stronger effect = lower value 0.983 | locus YDR392W, strain spt3, stronger effect = lower value 1 | locus YEL003W, strain gim4, stronger effect = lower value 0.974 | locus YEL037C, strain rad23, stronger effect = lower value 0.989 | locus YEL061C, strain CIN8 (second series), stronger effect = lower value 0.981 | locus YER015W, strain faa2, stronger effect = lower value 0.988 | locus YER016W, strain bim1, stronger effect = lower value 0.978 | locus YER111C, strain swi4, stronger effect = lower value 0.963 | locus YER155C, strain BEM2 (second series), stronger effect = lower value 1.01 | locus YFR010W, strain ubp6, stronger effect = lower value 0.978 | locus YGL167C, strain pmr1, stronger effect = lower value 0.952 | locus YGL173C, strain kem1, stronger effect = lower value 0.984 | locus YGL227W, strain vid30, stronger effect = lower value 0.978 | locus YGL240W, strain doc1, stronger effect = lower value 1.02 | locus YGL253W, strain hxk2, stronger effect = lower value 0.968 | locus YHR013C, strain ard1, stronger effect = lower value 0.958 | locus YHR027C, strain rpn1, stronger effect = lower value 0.971 | locus YHR030C, strain SLT2, stronger effect = lower value 0.947 | locus YHR079C, strain IRE1, stronger effect = lower value 0.974 | locus YHR142W, strain chs7, stronger effect = lower value 0.96 | locus YJL092W, strain hpr5, stronger effect = lower value 0.961 | locus YJL095W, strain BCK1 (second series), stronger effect = lower value 0.983 | locus YJL095W, strain BCK1, stronger effect = lower value 0.989 | locus YJL115W, strain asf1, stronger effect = lower value 0.958 | locus YJL129C, strain trk1, stronger effect = lower value 0.955 | locus YJL154C, strain vps35, stronger effect = lower value 0.972 | locus YJL164C, strain tpk1, stronger effect = lower value 0.97 | locus YJL166W, strain qcr8, stronger effect = lower value 0.994 | locus YJL187C, strain SWE1, stronger effect = lower value 0.992 | locus YJR066W, strain TOR1, stronger effect = lower value 0.928 | locus YKL160W, strain elf1, stronger effect = lower value 0.967 | locus YKR026C, strain gcn3, stronger effect = lower value 0.972 | locus YKR091W, strain srl3, stronger effect = lower value 0.97 | locus YLL001W, strain dnm1, stronger effect = lower value 0.981 | locus YLL026W, stronger effect = lower value 0.978 | locus YLL041C, strain sdh2, stronger effect = lower value 0.953 | locus YLR027C, strain aat2, stronger effect = lower value 0.993 | locus YLR113W, strain HOG1, stronger effect = lower value 0.991 | locus YLR221C, strain rsa3, stronger effect = lower value 0.997 | locus YLR258W, strain gsy2, stronger effect = lower value 0.969 | locus YLR262C, strain YPT6 (second series), stronger effect = lower value 1.02 | locus YLR320W, strain mms22, stronger effect = lower value 1.01 | locus YLR342W, strain FKS1, stronger effect = lower value 0.988 | locus YLR357W, strain rsc2, stronger effect = lower value 0.952 | locus YLR370C, strain arc18, stronger effect = lower value 0.963 | locus YLR384C, strain iki3, stronger effect = lower value 1 | locus YML120C, strain ndi1, stronger effect = lower value 0.974 | locus YMR058W, strain fet3, stronger effect = lower value 0.972 | locus YMR125W, strain sto1, stronger effect = lower value 0.945 | locus YMR129W, stronger effect = lower value 0.972 | locus YMR205C, strain PFK2, stronger effect = lower value 0.977 | locus YMR231W, strain pep5, stronger effect = lower value 0.983 | locus YNL071W, strain lat1, stronger effect = lower value 0.981 | locus YNL183C, strain NPR1, stronger effect = lower value 0.954 | locus YNL209W, strain ssb2, stronger effect = lower value 0.983 | locus YNL248C, strain rpa49, stronger effect = lower value 0.996 | locus YNL322C, strain KRE1 (second series), stronger effect = lower value 0.97 | locus YNR049C, strain mso1, stronger effect = lower value 0.962 | locus YOR001W, strain rrp6, stronger effect = lower value 0.983 | locus YOR070C, strain gyp1, stronger effect = lower value 0.989 | locus YOR080W, strain dia2, stronger effect = lower value 0.979 | locus YOR083W, strain WHI5, stronger effect = lower value 0.98 | locus YOR106W, strain vam3, stronger effect = lower value 0.957 | locus YOR231W, strain MKK1, stronger effect = lower value 0.982 | locus YOR265W, strain rbl2, stronger effect = lower value 0.968 | locus YOR270C, strain vph1, stronger effect = lower value 0.983 | locus YOR290C, strain snf2, stronger effect = lower value 0.943 | locus YPL051W, strain arl3, stronger effect = lower value 1.01 | locus YPL078C, strain atp4, stronger effect = lower value 0.951 | locus YPL106C, strain sse1, stronger effect = lower value 0.982 | locus YPL240C, strain hsp82, stronger effect = lower value 0.98 | locus YPL256C, strain CLN2, stronger effect = lower value 0.951
